Source: PubChem
The list is not random: actives were taken first. Their share in the collection is about 10%.
CtBP-E1A inh: blocks the CtBP interaction with E1A. activity change, % (concentration not given with the values). AlphaScreen GST-E1A/His-CtBP binding, 1536-well; active compounds read low. hit rate 0.49% among 340,000; in the data active = activity change below about -65%; inconclusive = mostly about -30% to -63%; note: % is set by controls: 0 for no effect and ±100 for the full control effect
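AlphaScreen with 125 nM GST-E1A and 125 nM His-CtBP (5X stocks) in Tris pH 8.0, 300 mM NaCl, BSA, Tween 20, TCEP. Compounds preincubated 2 h at 37 deg C, then glutathione donor/nickel acceptor beads added for 1 h at 37 deg C in dark.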
HP1b binding inh: HP1-beta chromodomain-methylated histone interaction inhibition; AID 540317; P83916; hit rate 0.56% among 390,000; Potency, µM (top dose mostly 114 µM), for inactives: at the highest dose activity change, negative = inhibition, most hits filed as inhibitors; AlphaScreen HP1-beta / biotin-H3K9me3 peptide binding; note: potency is the fitted concentration of half-maximal effect; nearly all actives have a fitted effect of over 70% in size
Target sequence (P83916 whole entry, looked up): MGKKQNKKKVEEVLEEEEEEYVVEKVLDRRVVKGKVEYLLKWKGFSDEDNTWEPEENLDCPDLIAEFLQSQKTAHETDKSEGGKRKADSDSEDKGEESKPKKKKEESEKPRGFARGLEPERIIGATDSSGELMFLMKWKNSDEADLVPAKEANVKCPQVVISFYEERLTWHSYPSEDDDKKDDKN
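HP1-beta protein (50 nM final) preincubated 30 min at room temperature with biotinylated H3(1-18)K9me3 peptide (50 nM) in PBS pH 7.4, 0.01% Tween-20, then compound added for 30 min. AlphaScreen streptavidin donor/nickel chelate acceptor beads (10 ug/mL final), 30 min dark, luminescence read.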
JMJD2A Tudor: JMJD2A Tudor domain (human) inhibition. O75164. AlphaScreen JMJD2A-Tudor / H3K4me3 peptide binding. Potency, µM (doses to about 114 µM), without a hit: top-dose activity change, negative = inhibition, actives largely listed as inhibitors. hit rate 4.4% among 390,000. AID 504339; note: potency is the fitted concentration of half-maximal effect; % is set by controls: 0 for no effect and ±100 for the full control effect; nearly all actives have a fitted effect of over 50% in size
Six1-Eya2 blk: Six1/Eya2 interaction inhibition. activity change, % (no concentration beside the values). AlphaScreen GST-Six1/His-Eya2 binding, biochemical; active compounds read low. hit rate 0.56% among 360,000; in the data active = activity change below about -65%; inconclusive = mostly about -30% to -63%; note: % is set by controls: 0 for no effect and ±100 for the full control effect
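Homogeneous AlphaScreen proximity assay pairing GST-Six1 with His-tagged Eya2 (added as 5X mix: 250 nM and 500 nM) in 50 mM Tris pH 8.0, 300 mM NaCl, 1 mM TCEP. Glutathione donor and nickel acceptor beads; 1 h, 37 °C, dark.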
BAZ2B block: inhibitors of human BAZ2B bromodomain; AlphaScreen BAZ2B-H3K14Ac peptide displacement; Potency, µM (titrated, usually from 114 µM), for the others: at the highest dose activity change, negative = inhibition, hits mostly inhibitors; hit rate 4.4% among 360,000; note: potency is the fitted concentration of half-maximal effect; % is set by controls: 0 for no effect and ±100 for the full control effect; nearly all actives have a fitted effect of over 60% in size
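BAZ2B 50 nM plus b-H3(5-23)K14Ac 50 nM, PBS pH 7.4/0.01% Tween-20, 30 min RT; compound added (max 110 uM), 30 min RT; streptavidin donor/Ni-chelate acceptor beads 10 ug/mL final, 20 min dark; AlphaScreen read.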
G9a inh: inhibitors of human histone lysine methyltransferase G9a | Q96KQ7 | G9a H3K9 monomethylation, AlphaScreen, 2 h | Potency, µM (top dose mostly 102 µM), inactives show at the top dose activity, negative = inhibition, usual class: inhibitors | hit rate 8.8% among 350,000 | AID 504332; note: potency is the fitted concentration of half-maximal effect; % is set by controls: 0 for no effect and ±100 for the full control effect; nearly all actives have a fitted effect of over 75% in size
Target sequence (Q96KQ7 913-1193 limits assumed): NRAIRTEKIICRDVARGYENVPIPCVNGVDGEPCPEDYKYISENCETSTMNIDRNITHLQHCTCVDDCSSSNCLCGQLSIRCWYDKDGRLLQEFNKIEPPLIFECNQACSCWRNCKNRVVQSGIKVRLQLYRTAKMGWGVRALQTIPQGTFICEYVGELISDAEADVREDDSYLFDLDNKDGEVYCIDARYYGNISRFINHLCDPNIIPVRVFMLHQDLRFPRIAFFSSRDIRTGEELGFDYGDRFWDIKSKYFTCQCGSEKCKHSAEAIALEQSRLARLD
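Readings reflect AlphaScreen signal from monomethyl-H3K9 antibody detection. HMT at 20 nM; substrate b-H3K9 500 nM; cofactor SAM 20 uM; 2 h RT reaction; compounds tested as titrations in qHTS with 15 min preincubation.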
* marks the source's active call; other numbers are inactive results; u = inconclusive; x = no result shown; [ ] = another dose, or the depositor's remark. Unless noted, calls come from the whole dose curve; as a rule, active = well fitted inhibition curve with a large enough effect; inconclusive = small, poorly fitted or top-dose-only effect; inactive = no such curve, though single readings can be large or run the other way.

SMILES	CtBP-E1A inh	HP1b binding inh	JMJD2A Tudor	Six1-Eya2 blk	BAZ2B block	G9a inh
CCN(CC)C(=O)CC(c1ccc(N(C)C)cc1)c1c(OC)cc(OC)c2ccc(=O)oc12 (configuration not stated)	-17	-18%	45µM*	-15	u	u
COc1ccc(-c2cc3ccccc3n2CC(O)CNCCO)cc1 (configuration not stated)	-7	u	5µM*	-9	50µM*	35µM*
CNC(=O)c1c(NC(=O)c2ccc(S(=O)(=O)N3CCCCC3)cc2)sc2c1CCC2	x	26%[57 µM]	-11%	x	6%	1%[59 µM]
Cc1cccc(CNC(=O)c2ccc(Cn3c(=O)c4cccn4c4cccnc43)cc2)c1	x	16%	-14%	x	-6%	0%[59 µM]
Cc1cc(C(=O)N/N=C/c2cc(Br)ccc2OC(=O)c2ccccc2)n[nH]1	-67*	44%	-12%	u	10%	11%[59 µM]
O=C(O)C1CCCCC1C(=O)Nc1ccc(S(=O)(=O)N2CCOCC2)cc1 (configuration not stated)	-20	-16%[57 µM]	56µM*	9	x	x
O=C(Cn1ncc2c3ccccc3n(Cc3ccc(F)cc3)c2c1=O)NCc1ccccn1	x	40%	-16%	x	5%	12%[59 µM]
Cc1ccc(S(=O)(=O)Nc2cc3c(cc2C)n(C)c(=O)c(=O)n3C)c(C)c1	x	-2%	-3%	x	-16%	8%[59 µM]
CC(=Nc1ccc(C)cc1)c1sc2ccccc2c1O	-18	-17%	u	-10	u	u
O=C(NCCn1c(-c2ccncc2)nc2ccccc21)[C@H]1CCCN1c1nc(CN2CCCCC2)cs1	0	49%	-5%	8	-9%	-2%
c1ccc(-n2ncc3c(NCc4ccco4)ncnc32)cc1	-2	8%	0%	-8	u	u
C/C(CC(=O)Nc1ccc(N(C)C)cc1)=N\NC(=O)c1cnccn1	-24	-7%	79µM*	-12	-35%	u
S=c1[nH]nc2nnc3ccccc3n12	-8	-5%	-19%	-9	u	3.2µM*
CCOC(=O)C1CCCN(C(=O)Cn2sc3nc(C)cc(C)c3c2=O)C1 (configuration not stated)	-23	u	5.6µM*	3	15%	1.6µM*
CCN(c1ccccc1)S(=O)(=O)c1ccc(NC(=O)c2cc(=O)c3c(C)cc(C)cc3o2)cc1	x	22%	-16%	x	-24%	4%[59 µM]
N#C/C(=C\c1c(Oc2ccc(F)cc2)nc2ccccn2c1=O)c1nc2ccccc2s1	x	40%	-16%	x	-4%	2.2µM*
Cc1[nH]c(=O)[nH]c(=O)c1Sc1ccccc1[N+](=O)[O-]	2	32%	-12%	-8	-6%	56µM*
CC(N)c1csc(Nc2ncccn2)n1 (configuration not stated)	-88*	x	x	-84*	x	x
CN(C)c1ncc2nc(-c3cc(F)cc(F)c3)c(=O)n(C3CC3)c2n1	x	x	x	x	x	2%[0.501 µM]
CCN(CC)Cc1c(O)ccc2occ(C(=O)c3ccccc3)c12	-2	48%	-14%	0	-25%	-8%
O=C(Oc1ccc(F)cc1)c1cccnc1	x	31%	-8%	1	10%	29%
COc1ccc(C(=O)NC(=S)N2CCN(c3ccccc3OC)CC2)cc1OC	0	32%	-8%	-3	u	x
C=CCc1ccc(OCCCCN2CCC(C)CC2)c(OC)c1	-11	-24%	2.8µM*	-3	u	u
Oc1ccc(C(c2nnnn2C2CCCC2)N2CCc3ccccc3C2)cc1 (configuration not stated)	-5	-10%	7%[11.4 µM]	-6	56µM*	4.5µM*
O=C(CN1C(=O)CCn2nc(-c3ccccc3)cc21)NCc1ccc(F)cc1	x	1%	-14%	x	7%[57.1 µM]	-1%[59 µM]
SMILES	CtBP-E1A inh	HP1b binding inh	JMJD2A Tudor	Six1-Eya2 blk	BAZ2B block	G9a inh
Cc1cc(N=CC2=C(O)CC(C)(C)CC2=O)no1	-5	31%	79µM*	-1	x	-26%[59 µM]
Cc1cc(NC(=O)CCN2CCN(C)CC2)ccc1Br	14	33%	89µM*	-13	-1%	13%[0.501 µM]
COc1ccc(C(=O)OCC(=O)Nc2cc(C)c(C)cc2[N+](=O)[O-])cc1	x	27%	-26%	0	-19%	-3%[59 µM]
COc1ccccc1CC(=O)Nc1ccc2nc(Nc3cccc(C(F)(F)F)c3)cc(C)c2c1	x	39%	-3%	x	6%	9%[59 µM]
Cc1ccc(NC(=O)COC(=O)Cc2c[nH]c3ccccc23)cc1F	-1	9%	u	-11	-35%	35µM*
COc1ccc(S(=O)(=O)NCc2ccc(C(=O)NCc3ccccc3)cc2)cc1	x	36%	-12%	x	x	-18%[59 µM]
CC(C)C1C(C#N)=C(N)SC(N)=C1C#N	-6	41%	18%	-2	-38%	14µM*
CC(C)c1ccc(NC(=O)c2ccc(CN3CC(=O)N4CCCCC4C3=O)cc2)cc1 (configuration not stated)	x	8%	-9%	x	-4%	-24%[59 µM]
Cc1cc(C(=O)C(=O)Nc2nnc(C(C)C)s2)c(C)n1-c1ccccc1	x	10%	-24%	x	3%	-4%[59 µM]
Cc1cc(C)n2c(Nc3ccc4c(c3)OCCO4)c(C(C)C)nc2n1	-4	x	x	-9	x	x
Cc1ccc(Cl)cc1N1CCN(C(=O)c2cc(S(=O)(=O)N3CCCCCC3)cn2C)CC1	x	5%[57 µM]	-36%	x	u	-36%[59 µM]
CCN1CCN(C(=S)Nc2cccc([N+](=O)[O-])c2)CC1	7	5%	-16%	5	-7%	71µM*
Cc1cc([N+](=O)[O-])nn1CC(=O)Nc1sc2c(c1C(N)=O)CCCC2	1	-17%	-25%	-13	-26%	32µM*
COc1ccc(C(=O)OCC(=O)c2ccc(CNC(C)=O)s2)cc1	-15	14%	-8%	7	10%	10µM*
Oc1ccc(/C=N/N(c2ccccc2)c2ccccc2)cc1O	-19	u	56µM*	-17	-18%	-148%
CCc1nn(CC(=O)N2CCN(c3cccc(C)c3)C(C)C2)c(=O)c2cc3sccc3n12 (configuration not stated)	x	39%	-24%	x	22%	u
COc1ccc(C(O)c2nccc3cc(OC)c(OC)cc23)cc1OC (configuration not stated)	-6	8%	u	0	56µM*	3.5µM*
C/C(N)=C(/C#N)C(=O)CSc1cc(Cl)ccc1Cl	6	28%	-7%	2	-18%	u
O=C1CC(N2CCN(S(=O)(=O)c3ccccc3F)CC2)C(=O)N1c1ccccc1F (configuration not stated)	1	u	16µM*	4	x	x
C1CCN=C(Nc2nn[nH]n2)CC1	-5	-2%	7.9µM*	9	79µM*	u
